TRHR agonist: qHTS for Small Molecule Agonists and Allosteric Enhancers of Human TRH Receptor: Primary Screen for Agonists; activation, % at 2 µM; AID 493084, 2011; TRHR cells, calcium flux fluo-8, FDSS agonist mode; 360,000 compounds, 0.18% hits; Thyrotropin-releasing hormone receptor (Homo sapiens), P34981; note: 0% is about no effect
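Fluo-8-loaded TRHR cells; 10 s baseline, compound added, kinetic Ca2+ fluorescence read 1/s, agonist mode.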
D1 ag: Allosteric Agonists of the Human D1 Dopamine Receptor: qHTS; D(1A) dopamine receptor (Homo sapiens), P21728; HEK293 T-REx D1 cells, calcium flux, agonist mode; activation, % at 2 µM; 360,000 compounds, 1% hits; note: 0% is about no effect
Target sequence (P21728 whole entry, looked up): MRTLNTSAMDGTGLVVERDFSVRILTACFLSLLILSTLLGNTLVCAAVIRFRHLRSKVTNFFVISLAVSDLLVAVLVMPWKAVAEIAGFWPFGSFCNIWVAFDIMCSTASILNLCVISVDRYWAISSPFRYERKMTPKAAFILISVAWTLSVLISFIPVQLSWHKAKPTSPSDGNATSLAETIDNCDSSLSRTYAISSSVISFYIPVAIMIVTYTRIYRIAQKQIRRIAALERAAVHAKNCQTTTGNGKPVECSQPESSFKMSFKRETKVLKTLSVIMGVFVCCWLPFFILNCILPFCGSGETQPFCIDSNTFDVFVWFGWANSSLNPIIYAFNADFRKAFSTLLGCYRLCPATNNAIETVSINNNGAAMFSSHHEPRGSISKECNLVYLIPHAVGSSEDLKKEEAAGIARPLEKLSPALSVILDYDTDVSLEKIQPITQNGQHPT
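Agonism was scored from calcium flux recorded over 180 s (1 read/s) after pintool compound addition, following a 10-cycle baseline. Cells were inducible force-coupled HEK293 TREx D1, plated overnight at 30 C and loaded with no-wash calcium dye.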
D1 antag: Antagonist of Human D 1 Dopamine Receptor: qHTS; HEK293 TREx D1 cells, calcium flux, dopamine EC80; active compounds read low; activity change, negative = inhibition, % at 10 µM; 360,000 compounds, 3.2% hits; AID 504652, 2011; in the data active = activity change below about -30%; note: % is set by controls: 0 for no effect and ±100 for the full control effect
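Kinetic fluorescence of a calcium dye serves as the read-out. D1-expressing Hek293 Trex cells, induced overnight at 30 C, are exposed to compound for 180 s before an EC80 dopamine addition, then read 180 s further.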
TRHR enhancer: qHTS for Small Molecule Agonists and Allosteric Enhancers of Human TRH Receptor: Primary Screen for Enhancers. Thyrotropin-releasing hormone receptor (Homo sapiens), P34981. TRHR cells, fluo-8 calcium fluorescence, EC20 TRH enhancement. enhancement, % at 2 µM. 360,000 compounds, 0.66% hits; in the data active = enhancement above about 30%; note: 0% is about no effect
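TRHR-expressing cells loaded with fluo-8 calcium dye were read kinetically (ex 480/em 530) during compound addition, then stimulated with an EC20 of TRH (10 nM final). Enhancement of the Gq-mediated intracellular calcium response was scored.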
D1 potentiator: Potentiators of Human D1 Dopamine Receptor: qHTS. D(1A) dopamine receptor (Homo sapiens), P21728. HEK293 TREx D1 cells, calcium flux, dopamine EC20 potentiation. potentiation, % at 10 µM. 360,000 compounds, 0.036% hits. AID 504651, 2011; in the data active = potentiation above about 30%; note: 0% is about no effect
An asterisk follows results filed as active; . = no result shown. Sampled rows, rich in hits. Any-hit rate of the full collection: about 4.7%. Cut-off read from the data, not from the text of the source, unless noted: active = activation above about 30%; inactive = the rest.

SMILES	TRHR agonist	D1 ag	D1 antag	TRHR enhancer	D1 potentiator
CC(C)c1nnc(SCC(=O)NC2CCCC2)n1C	-1	4	-13	3	.
Cc1ccc(NC2=C(Cl)C(=O)OC2OC(=O)c2ccccc2)c(C)c1 (stereo not given)	0	9	-51*	-2	-2
Cc1ccc(-c2ccc(=O)n(CC(=O)NCCc3ccc(Cl)cc3)n2)cc1	-1	-2	5	2	0
COc1ccc(C)cc1NS(=O)(=O)c1cc(Br)cc2c1N(C(C)=O)C(C)C2 (stereo not given)	0	-1	-11	-4	1
O=S(=O)(NCCc1nnc2ccc(SCc3ccccc3Cl)nn12)c1ccccc1	0	-1	-5	-8	12
CCOc1cccc2cc(-c3nc4sc5c(c4c(=O)[nH]3)CCC(C)C5)c(=O)oc12 (stereo not given)	0	2	-1	1	0
CN(CC(=O)Nc1ccc(Cl)c(C(F)(F)F)c1)C(=O)C1CCC1	0	6	1	-5	-12
Cc1ccc(NC(=O)c2oc3c(c2C)-c2[nH]ncc2CC3)c(Cl)c1	0	0	-43*	2	3
CCCCn1nc(C(=O)N(CCOC)c2c(N)n(CCCC)c(=O)[nH]c2=O)c2ccccc2c1=O	-1	6	-30*	6	.
O=C(CNC(=O)c1ccc(F)cc1)N/N=C/c1cc(Br)ccc1OC(=O)/C=C/c1ccco1	0	4	-45*	2	-15
CC(C)(C)c1cc(CCC(=O)NNC(=S)NC(=O)c2ccccc2)cc(C(C)(C)C)c1O	16	133*	-66*	1	18
CCOc1ccc(NC(=O)CCC(=O)NNS(=O)(=O)c2ccccc2[N+](=O)[O-])cc1	102*	224*	4	4	-4
Cc1c(C2=CCN(S(=O)(=O)c3ccc(Br)cc3)CC2)c2ccccc2n1CC(=O)N1CCCC1	1	9	8	4	3
O=C(Nc1ccc(N2CCOCC2)c(Cl)c1)c1ccco1	-1	3	-34*	5	-14
FC(F)(F)c1cccc(NC(=S)NNC(=S)Nc2cccc(C(F)(F)F)c2)c1	0	2	-34*	-3	-5
CC(C)(C)c1ccccc1OCCOCCNCc1ccccc1	0	36*	-21	1	-1
CCOc1ccc(C(=O)NCC(c2ccc(Cl)cc2)N2CCCCC2)cc1 (stereo not given)	0	-3	4	4	0
Cc1ccc(/C=C/c2onc(C)c2S(=O)(=O)N2CCC(C(=O)Nc3ccc(OC(F)(F)F)cc3)CC2)cc1	1	2	-68*	6	-4
CCCCc1nc2ccccc2c(N)c1CCC (tested in a mixture with another compound)	0	50*	-47*	6	-5
Cc1c(CCOC(=O)CC23CC4CC(CC(C4)C2)C3)sc[n+]1Cc1ccccc1	0	0	-15	2	-7
N#Cc1ccc(-c2csc(NC(=O)/C=C/c3cccs3)n2)cc1	0	1	-44*	-4	-5
COc1ccc(CC(=O)Oc2ccc(C)cc2C)cc1	0	13	-23	-2	-7
CC(C(=O)Nc1cccc([N+](=O)[O-])c1)[n+]1ccccc1 (stereo not given)	1	0	-2	31*	0
CC1Cc2cc(S(=O)(=O)N3CCCC(C(=O)N4CCCCC4)C3)ccc2N1C(=O)C1CC1 (stereo not given)	-1	0	0	-1	0
CCOc1ccc(/C=C/C(=O)c2c(O)c3ccccc3oc2=O)cc1	0	1	2	0	2
SMILES	TRHR agonist	D1 ag	D1 antag	TRHR enhancer	D1 potentiator
O=C(CN1C(=O)NC2(CCCC2)C1=O)OCc1ccc(Br)cc1	0	1	-66*	12	-4
CCOC(=O)N1CCC(NC(=O)c2cnn(-c3ccc(C)cc3)c2-n2cccc2)CC1	0	-1	6	-1	0
Cc1ccc(N=Nc2c(O)[nH]c3ccc(F)cc23)cc1	-1	117*	-48*	4	-2
COC1=CC(=Cc2c(N)n3nc(CC(=O)N4CCOCC4)sc3nc2=O)C=C(OC)C1=O	0	191*	0	8	2
O=C1CC(NS(=O)(=O)c2cc(F)ccc2F)CN1c1cccc(F)c1 (stereo not given)	1	2	17	0	-2
O=C(Nc1ccc(Cl)cc1Cl)c1cc2ccccc2o1	0	8	25	-3	-1
O=C(CNC(=O)c1ccco1)N/N=C/c1cc(Br)ccc1O	-1	5	12	5	11
CN1C(=O)C(C)(C)c2cc(S(=O)(=O)N3CCCCCC3)ccc21	1	1	6	3	2
CCCCn1c2nc3ccccc3nc2c2c(=O)n(-c3ccccc3)cnc21	0	2	11	-2	-13
COc1ccccc1CNC(=O)c1cc(C(=O)CC(C)C)c[nH]1	0	2	-4	-10	7
CCCCOC(=O)c1ccc(NC2=NS(=O)(=O)c3ccccc32)cc1	0	1	-43*	1	-3
O=C(O)c1ccc(S(=O)(=O)N[C@@H](Cc2ccc(O)cc2)C(=O)O)cc1	0	4	-11	-2	-2
COc1ccccc1C(=O)N(c1ccc(C)cc1)S(=O)(=O)c1ccc(Cl)cc1	0	0	-9	-6	0
COc1ccc(NC(=O)N2CCc3ccccc3C2)c(OC)c1	0	4	2	-5	-2
COc1ccccc1CNC(=O)c1ccc(CS(=O)(=O)c2ccc(C)cc2)o1	0	12	-50*	0	-4
Cc1ccc(C)c(CSc2c(C(C)C)cnc3c2c(=O)n(C)c(=O)n3C)c1	-1	1	22	11	3
CCOC(=O)N1CCc2c(sc(NCc3ccc(OC)c(Br)c3)c2C(=O)Nc2cc(OC)ccc2OC)C1	0	2	-2	-3	-4
COc1ccc(Nc2nc(Nc3ccc(OC)cc3OC)nc(N3CCOCC3)n2)c(OC)c1	-1	1	-2	-5	-4
CCOc1cccc(C(=O)Nc2cc(C)c(O)c(-c3nc4ncccc4o3)c2)c1	1	0	-4	5	-1
Cc1cc(NC(=S)Nc2ccc(C)c(Cl)c2)n[nH]1	0	1	-39*	1	-4

From PubChem BioAssay
